Reference: PubChem BioAssay (EPA / NIEHS)
Results filed as inconclusive are left out. Active and inactive are the calls of the source. The calls were made as follows: active = hit-call score of the fitted dose curve at least 0.9, where 1 is the maximum; inconclusive = response in the unintended direction; inactive = score below 0.9.

target: human Peroxisome Proliferator-activated Receptor alpha (PPARa), PPARA (gene 5465) (UniProt Q07869); test: ATG_PPARa_TRANS: Attagene TRANS-FACTORIAL HepG2 Assay for human Peroxisome Proliferator-activated Receptor alpha (PPARa) (AID 2283001);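 as to AC50: potency for gain of reporter signal over DMSO so agonist or activator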
Method in brief: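 HepG2, transient MRTU transfection, 24 h treatment. RT-PCR → FAM labelling → capillary electrophoresis. Fit vs DMSO, positive direction.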

Sequence of human Peroxisome Proliferator-activated Receptor alpha (PPARa), PPARA (gene 5465) (Q07869 whole entry, looked up): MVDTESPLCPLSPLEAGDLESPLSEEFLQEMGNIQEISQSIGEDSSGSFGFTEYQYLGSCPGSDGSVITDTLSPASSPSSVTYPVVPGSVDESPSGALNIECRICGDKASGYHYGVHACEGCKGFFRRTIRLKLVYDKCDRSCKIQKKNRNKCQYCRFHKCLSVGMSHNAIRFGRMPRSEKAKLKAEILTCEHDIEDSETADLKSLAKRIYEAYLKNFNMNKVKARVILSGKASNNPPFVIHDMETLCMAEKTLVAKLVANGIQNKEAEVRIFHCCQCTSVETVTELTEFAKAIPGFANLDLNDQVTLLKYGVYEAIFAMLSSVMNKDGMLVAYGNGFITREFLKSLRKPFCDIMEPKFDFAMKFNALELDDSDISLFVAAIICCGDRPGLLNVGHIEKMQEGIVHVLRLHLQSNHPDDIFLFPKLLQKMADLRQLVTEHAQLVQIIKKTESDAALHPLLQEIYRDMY

outcome, inactive:
O=C(O)c1cc(C(=O)O)cc([N+](=O)[O-])c1
CCOCCOCCOCC
CC(C)CC(C)CC(O)CC(C)C (stereo not drawn)
COC(=O)C=C(C)CCC=C(C)C
BrCc1cccc(Oc2ccccc2)c1
CCCCCCC(C)(C)S
Cc1ccc(OC(=O)c2ccccc2O)cc1
CCCCCCCCCC(=O)OC
COC(=O)c1ccc(OC)cc1
CC=Cc1ccc(OC)c(OC)c1
CC(C)CCCCCCCCCCCCCCC(=O)O
O=C(Nc1ccc([N+](=O)[O-])cc1)Nc1ccc([N+](=O)[O-])cc1 (tested in a mixture with another compound)
FC(F)(F)COCC(F)(F)F
Nc1c(S(=O)(=O)O)cc(Br)c2c1C(=O)c1ccccc1C2=O
COC(=O)Nc1ccc(Cl)c(Cl)c1
CCCCCCOC(=O)C(C)C
CC(=O)O[C@@H]1C[C@@H]2CC[C@@]1(C)C2(C)C
C=C(C)C(=O)OCCOC1CC2CC1C1C=CCC21 (stereo not drawn)
c1ccc2[nH]cnc2c1
CC(O)C1CCCCC1 (stereo not drawn)
CC(C)NCC(O)COc1ccc(CC(N)=O)cc1 (stereo not drawn)
CCOC(=O)c1ccc(N)cc1
OCc1cccc(Oc2ccccc2)c1
CCOC(=O)CCc1ccccc1
CCCCCCCCC=CCCCCCCCC1=NCCN1CCO
Cc1cc(=O)oc2cc(N(C)C)ccc12
CC=CC=CCOC(=O)C(C)C
C=C(C)[C@@H]1CC=C(C)C(=O)C1
Nc1ccc(Cl)c([N+](=O)[O-])c1
C=C(CC(=O)O)C(=O)O
O=C(Nc1ccc2c(c1)Cc1ccccc1-2)C(F)(F)F
CC[N+](C)(CC)CC
COc1cc(CCC(C)=O)ccc1O
Cc1ncc[nH]1
COC(=O)c1cccnc1
C=C(C)C1CC=C(C)C(=O)C1 (stereo not drawn)

AC50, active:
CCCCCCCCCCCC(=O)OCC(O)CO (stereo not drawn) 100 µM
CCCCCCCCCC(C)C=O (stereo not drawn) 27.5 µM

target: Retinoic acid receptor alpha (Homo sapiens) (UniProt P10276); test: ATG_RARa_TRANS: Attagene TRANS-FACTORIAL HepG2 Assay for human Retinoic Acid Receptor alpha (RARa) (AID 2283005)
Method in brief: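 HepG2 transiently transfected with multiplex GAL4-UAS reporter units including a human RARa–GAL4 chimera; 24 h compound exposure. Reporter mRNA quantified by RT-PCR, 6-FAM labeling and capillary electrophoresis; gain of signal versus DMSO.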

Sequence of Retinoic acid receptor alpha (Homo sapiens) (P10276 whole entry, looked up, the tested form may be a part): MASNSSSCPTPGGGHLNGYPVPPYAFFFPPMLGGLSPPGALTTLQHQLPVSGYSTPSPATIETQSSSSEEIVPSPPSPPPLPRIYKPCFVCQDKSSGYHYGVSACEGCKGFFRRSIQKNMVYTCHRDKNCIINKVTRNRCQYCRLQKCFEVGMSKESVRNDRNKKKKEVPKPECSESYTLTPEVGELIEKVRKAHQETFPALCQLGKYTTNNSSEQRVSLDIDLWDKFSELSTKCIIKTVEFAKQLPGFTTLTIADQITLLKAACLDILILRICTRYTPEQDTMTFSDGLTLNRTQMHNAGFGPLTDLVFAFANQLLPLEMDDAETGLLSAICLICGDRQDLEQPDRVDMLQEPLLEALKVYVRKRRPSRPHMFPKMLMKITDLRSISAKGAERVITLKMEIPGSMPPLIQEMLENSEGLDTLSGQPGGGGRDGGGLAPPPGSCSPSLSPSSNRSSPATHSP

outcome, inactive:
CCOCCOCCOCC
CC(C)CC(C)CC(O)CC(C)C (stereo not drawn)
CCCCCCC(C)(C)S
CC(C)CCCCCCCCCCCCCCC(=O)O
FC(F)(F)COCC(F)(F)F
CC(=O)O[C@@H]1C[C@@H]2CC[C@@]1(C)C2(C)C
c1ccc2[nH]cnc2c1
CC(O)C1CCCCC1 (stereo not drawn)
CC(C)NCC(O)COc1ccc(CC(N)=O)cc1 (stereo not drawn)
CCCCCCCCC=CCCCCCCCC1=NCCN1CCO
C=C(CC(=O)O)C(=O)O
O=C(Nc1ccc2c(c1)Cc1ccccc1-2)C(F)(F)F
CC[N+](C)(CC)CC
COc1cc(CCC(C)=O)ccc1O
C=C(C)C1CC=C(C)C(=O)C1 (stereo not drawn)
